High-throughput results (PubChem BioAssay)
Shown are actives, neighbours in structure and some others; about 2% of the full set was active somewhere.
aSyn yeast inh: rescues yeast growth from alpha-synuclein toxicity | 370,000 compounds, 0.14% hits | Potency, µM (doses to about 46.1 µM), for inactives: at the top dose growth rescue (activation), usual class: activators | Yeast expressing alpha-synuclein, growth rescue, BacTiter-Glo, 24 h; note: % of control where 0% means no effect; nearly all actives have a fitted effect of over 65% in size
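Galactose-induced alpha-syn yeast (OD600=0.02, raffinose-pregrown) + pinned cpd, 24 hr, 30 deg C; growth by BacTiter-Glo luminescence. Growth restoration scores as activation.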
TDP43 rescue: rescues yeast growth from TDP-43 toxicity; Potency, µM (highest dose often 46.1 µM), inactives show at the highest dose growth rescue (activation), hits mostly activators; TDP-43 expressing yeast growth rescue, BacTiter-Glo, 24 h; AID 652104; 410,000 compounds, 1.8% hits; note: % of control where 0% means no effect; nearly all actives have a fitted effect of over 50% in size
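Yeast cells expressing TDP-43 under galactose induction are exposed to compounds for 24 hr at 30 deg C. BacTiter-Glo luminescence measures growth, so protective compounds score as activators.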
S-ASM inh: blocks human secretory acid sphingomyelinase | 340,000 compounds, 0.006% hits | P17405 | Potency, µM (titrated, usually from 57.5 µM), for the others: top-dose activity change, negative = inhibition, most hits filed as inhibitors | placental ASM, HMU-PC fluorogenic substrate, 60 min
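Steps: dispense placental human ASM, pin compound, wait 10 min at room temperature, add HMU-PC0 substrate at 9 uM final, incubate 60 min at 37 °C, add stop solution raising pH to 10, read fluorescence.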
Rango dissoc inh: inhibitors of RanGTP-induced Rango-importin beta complex dissociation; AID 540253; Biochemical FRET Rango-importin beta, RanGTP-induced dissociation; Potency, µM (series often up to 46.1 µM), for the others: top-dose activity change, negative = inhibition; 340,000 compounds, 0.071% hits; calls by dose curve; note: % of control where 0% means no effect; nearly all actives have a fitted effect of over 45% in size
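FRET read at 45 min, room temperature: inhibitors block the CFP/YFP signal rise when RanGTP (0.6 uM Ran, 2 mM GTP, 0.2 uM RCC1) frees Rango (0.1 uM) from importin beta (0.25 uM). Pre-read after 5 min compound exposure flags interference.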
Rango complex inh: inhibitors of Rango-importin beta complex formation. Q14974. Rango CFP/YFP FRET sensor + importin beta, 45 min. Potency, µM (titrated, usually from 92.2 µM), for the others: at the highest dose inhibition of complex formation. 340,000 compounds, 0.031% hits; calls by dose curve;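 note: 0% = DMSO wells and 100% = buffer wells lacking importin beta; nearly all actives have a fitted effect of over 15% in size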
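Inhibition scored from the CFP 486 nm/YFP 530 nm FRET ratio 45 min after adding 0.125 microM importin beta to 50 nM Rango biosensor preincubated 5 min with compound (room temperature, PBS with DTT, Tween-20, BSA). No-importin wells as positive control.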
Abeta yeast res: A-beta toxicity reversal in yeast | 410,000 compounds, 0.063% hits | yeast expressing A-beta42, growth rescue, OD600, 48 h; response scale: 0% DMSO, 100% iron-clioquinol control | Potency, µM (highest dose often 46.1 µM), actives largely listed as activators; note: nearly all actives have a fitted effect of over 55% in size
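Yeast A-beta toxicity model in growth medium with pinned compounds, 48 h at 30 C; growth read as absorbance at 600 nm. Normalized to FeCl3/clioquinol equimolar mix (positive) and DMSO (negative).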
The depositor's hits bear a star; [ ] = another dose, or the depositor's remark. Unless noted, calls come from the whole dose curve; as a rule, active = well fitted curve in the direction sought with a large enough effect; inconclusive = small, poorly fitted or top-dose-only effect, or another doubt; inactive = no such curve, though single readings can be large; an effect the other way counts as inactive or inconclusive. Potency is the fitted concentration of half-maximal effect.

Screening Cc1nc(-c2ccccc2)sc1-c1ccn[nH]1 returned aSyn yeast inh -20.1%, TDP43 rescue 14.1µM*, S-ASM inh 38.5%, Rango dissoc inh 1.6%, Rango complex inh -0.4% and Abeta yeast res inactive.
For Cc1cccc(Cn2c(=O)n(CCC(=O)NCc3ccc4c(c3)OCO4)c(=O)c3sccc32)c1 the results were TDP43 rescue -5.2% and Abeta yeast res inactive.
O=C(NC1CC(=O)N(c2ccc(F)cc2)C1)c1ccc(S(=O)(=O)N2CCCCC2)cc1 (stereo not given) was read as TDP43 rescue 22.2% and Abeta yeast res inactive.
For S=C(NCCSCc1ccc(Cl)c(Cl)c1)Nc1ccccc1 the results were aSyn yeast inh 9.2%, TDP43 rescue 11.2µM*, S-ASM inh -20.1%, Rango dissoc inh -2.9%, Rango complex inh 1.6% and Abeta yeast res inactive.
O=CNc1ccc(/C=C/c2ccnc3ccccc23)cc1 was read as aSyn yeast inh -2.4%.
COc1c(C)cccc1C(=O)Nc1cccc2ccc(C)nc12 was read as TDP43 rescue 22.4µM* and Abeta yeast res inactive.
`COc1cc(C(O)c2nc(-c3ccc(F)cc3OC)cs2)ccc1F` (stereo not given) gave aSyn yeast inh inconclusive, TDP43 rescue 25.1µM* and Abeta yeast res inactive.
Screening CN(C)c1ccc(CNC(=O)C2CCN(S(=O)(=O)c3cn(C)cn3)CC2)cc1 returned TDP43 rescue 1.1% and Abeta yeast res inactive.
`C=C1C=C(C(F)F)n2ncc(C(=O)NCc3ccc(F)cc3)c2N1` gave aSyn yeast inh -0.3%.
Screening Cc1ccccc1NC(=O)c1ccccc1OCC(=O)Nc1ccc(Br)cc1 returned aSyn yeast inh -7.4%.
Screening C[N+]1(CC(=O)c2c3ccccc3cc3ccccc23)CCOCC1 returned aSyn yeast inh 2.7%.
Screening COc1cccc(N2CCN(C(=O)c3cc(-c4ccc(F)cc4)[nH]c3C)CC2)c1 returned aSyn yeast inh inconclusive, TDP43 rescue 0.0%, S-ASM inh -9.8%, Rango dissoc inh -12.1%, Rango complex inh -2.1% and Abeta yeast res inactive.
For CCOC(=O)/C=C/c1cnn(-c2ccccc2)c1 the results were aSyn yeast inh 0.0%, TDP43 rescue 13.3%, S-ASM inh 1.5%, Rango dissoc inh 15.5%, Rango complex inh -0.7% and Abeta yeast res inactive.
For COc1ccc(-c2csc(NC(=O)CSCc3c(C)noc3C)n2)c(OC)c1 the results were aSyn yeast inh 6.1%, TDP43 rescue 15.8µM*, S-ASM inh -4.4%, Rango dissoc inh 3.3%, Rango complex inh 3.2% and Abeta yeast res inactive.
Cc1ccccc1CSCCNC(=S)Nc1ccccc1 was read as aSyn yeast inh -2.7%, TDP43 rescue 17.9%, S-ASM inh 0.3%, Rango dissoc inh inconclusive, Rango complex inh 2.3% and Abeta yeast res inactive.
Screening OC(c1ccc(F)c(F)c1)c1nc(-c2csc3ccccc23)cs1 (stereo not given) returned aSyn yeast inh -59.3%, TDP43 rescue 15.8µM* and Abeta yeast res inactive.
Screening CSc1ccc(CCNC(=O)c2nn(C)c3c2CS(=O)(=O)c2ccccc2-3)cc1 returned aSyn yeast inh 7.6%, TDP43 rescue 25.1µM*, S-ASM inh 6.2%, Rango dissoc inh 7.5%, Rango complex inh -2.0% and Abeta yeast res inactive.
Screening CCOc1ccc(NC(=O)C(NS(=O)(=O)c2ccc3c(c2)CCN3C(C)=O)C(C)C)cc1 (stereo not given) returned TDP43 rescue 6.5% and Abeta yeast res inactive.
For O=C(N/N=C/c1ccc(OCc2ccccc2)cc1)c1ccncc1 the results were aSyn yeast inh -4.8%, TDP43 rescue 15.1%, S-ASM inh -4.3%, Rango dissoc inh -10.7%, Rango complex inh -0.4% and Abeta yeast res inactive.
